Assay results published in PubChem BioAssay AID1626 (SRMLSC, 2009).
Among all 220,000 compounds or so, about 2,000 (0.91%) were called active. Not shown: some 2% with an inconclusive outcome. Not all results are given here. Measured potencies and affinities stand elsewhere. A number with no mark means an inactive call. No stated cut-off is given here; in the data, inconclusive means inhibition above about 80% without an active follow-up result; inactive means below that; test concentration not stated here.

test: M. tuberculosis H37Rv growth inhibitors, H37Rv strain (AID 1626); conditions: hits give high values, concentration not given here;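 further: bacteria incubated seven days before Alamar blue readout; 0% = bacteria only wells and 100% = bacteria with antibiotic wells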

Row | Compound | inhibition
1 | NC(=S)Nc1cccc(F)c1 | -6.55%
2 | Cc1ccc(CNC(=O)Nc2cccc(C)c2)cc1 | -0.4%
3 | CCC(Sc1ccccn1)C(=O)Nc1nnc(C)s1 (stereo not given) | 22%
4 | O=C(Nc1ccc2c(c1)OCO2)c1nn(-c2ccccc2)c(=O)c2ccccc12 | -10.6%
5 | Cc1ccc(Nc2nc(-c3c(C)nc4ncccn34)cs2)cc1 | 6.26%
6 | Cc1nc2ncccn2c1-c1csc(Nc2ccc(O)cc2)n1 | 1.06%
7 | O=C(Nc1cccc(Cl)c1)OCc1cn(-c2ccccc2)nn1 | -9.19%
8 | Cc1ccc(CN2CCN(/N=C/c3cc(Br)ccc3O)CC2)cc1 | 2.82%
9 | COc1ccc(CCNC(=O)CN(CCc2ccccc2)S(C)(=O)=O)cc1OC | 5.24%
10 | CCCN(CCC)C(=O)CSc1nc2c(sc(=S)n2-c2ccc(OCC)cc2)c(=O)[nH]1 | 6.22%
11 | O=C(Nc1ccccc1C(=O)NCc1ccccc1)c1ccccc1 | -4.15%
12 | O=C(O)CCC(=O)Nc1ccccc1C(=O)NCc1ccccc1 | -4.2%
13 | O=C(NCc1cccc(CNC(=O)c2ccco2)c1)c1ccco1 | -1.79%
14 | N/C(Cc1ccccc1Sc1ccccc1)=N\O | -3.65%
15 | COc1ccc(-c2csc(-c3cccs3)n2)c(OC)c1 | 6.31%
16 | COc1ccc(-c2noc(-c3cccs3)n2)cc1OC | 10.1%
17 | O=C(CN1C(=O)NC2NC(=O)NC21)NN=C1CCCC1 (stereo not given) | -3.27%
18 | Cc1ccccc1N(CC(=O)NCCSCc1ccco1)S(C)(=O)=O | -3.95%
19 | O=C(COC(=O)c1ccc(O)cc1)Nc1ccc(N2CCCCC2)cc1 | 3.59%
20 | CC12CCC(C(=O)Nc3ccc4c(c3)OCCO4)(OC1=O)C2(C)C (stereo not given) | -12.4%
21 | N#Cc1c(N)c(C(=O)c2ccc(Cl)cc2)n2c1CCC2 | -2.62%
22 | CC(C)C(=O)Nc1nnc(-c2ccccc2)o1 | 10.9%

Row | Compound | inhibition
23 | O=C(Nc1nnc(-c2ccncc2)o1)c1ccccc1 | 68%
24 | CCCCOC(=O)c1nnc(-c2ccc(Cl)cc2)o1 | -12.6%
25 | O=C(Nc1cccnc1)c1ccc(Br)s1 | -8.07%
26 | CC(NC(=O)c1ccc(Br)s1)c1ccncc1 (stereo not given) | 0.09%
27 | O=C(Nc1nnc(-c2ccccc2)o1)c1cccc(N2C(=O)CCC2=O)c1 | 7.39%
28 | CC(C)(C)C(=O)Nc1nnc(-c2ccncc2)o1 | -0.06%
29 | CCCCNC(=O)Nc1nnc(-c2ccccc2)o1 | 64.8%
30 | COCCNC(=O)CCC(=O)NNc1nc2ccccc2c2nc(C)nn12 | -0.78%
31 | CN(C)S(=O)(=O)c1cccc(C(=O)Nc2ccccc2[N+](=O)[O-])c1 | -64.1%
32 | CC(=O)c1cccc(NC(=O)c2ccc(N(Cc3ccc(C)cc3)S(C)(=O)=O)cc2)c1 | 1.69%
33 | Cc1ccc(/C=N/n2c(C)cc(C)c(C#N)c2=O)cc1 | -12.6%
34 | O=C(NC1(C(F)(F)F)NC(=O)N(c2ccccc2F)C1=O)c1ccncc1 (stereo not given) | -15.1%
35 | Cc1nnc(N)s1 | -5.97%
36 | O=C(Nc1nnc(-c2ccc(Cl)cc2)o1)c1ccc(N2C(=O)CCC2=O)cc1 | 8.01%
37 | CN(C)c1ccc(C(=O)NNC(=O)c2ccc(Cl)cc2)cc1 | -8.45%
38 | O=C(CNc1cccc(C(F)(F)F)c1)N/N=C/c1cn(-c2ccccc2)nc1-c1ccccc1 | 8.35%
39 | CC(C)(C)C1CCc2c(sc3nc(SCC(=O)O)nc(N)c23)C1 (stereo not given) | -0.64%
40 | CNC(=O)CSc1nc(N)c2c3c(sc2n1)CCC3 | 9.76%
41 | NC(=O)CSc1nc(N)c2c3c(sc2n1)CCCCC3 | -1.55%
42 | CC1CCc2c(sc3nc(SCC(=O)NCc4ccco4)nc(N)c23)C1 (stereo not given) | 7.95%
43 | CCOC(=O)CSc1nc(N)c2c3c(sc2n1)CCCC3 | 70.6%
44 | Cc1ccccc1NC(=O)CSc1nc(N)c2c3c(sc2n1)CSC(C)(C)C3 | 53.7%

Row | Compound | inhibition
45 | CCOc1ccccc1C1C(C#N)=C(N)Oc2cc(N)ccc21 (stereo not given) | 8.36%
46 | C=CCN1C(=O)C(C(C)CC)NC1=S (stereo not given) | -2.92%
47 | Cc1ccc(N=C2NC(=O)C(CC(=O)NCc3ccccc3)S2)cc1C (stereo not given) | -1.52%
48 | O=C(CCc1c[nH]c2ccccc12)Nc1ccc(S(=O)(=O)Nc2ncccn2)cc1 | -2.28%
49 | CC1CC1C(=O)OCC(=O)Nc1cccc([N+](=O)[O-])c1 (stereo not given) | -1.97%
50 | CN1CCN(Cc2ccc(Sc3ccc(Cl)cc3)c([N+](=O)[O-])c2)CC1 | 18.9%
51 | Cc1ccc(Sc2ccc(CN3CCCC3)cc2[N+](=O)[O-])cc1 | 9.11%
52 | O=C(CN1CCOCC1)NNC(=S)Nc1ccc(Cl)cc1 | 4.8%
53 | Cc1ccc(SCC(=O)NC2CCS(=O)(=O)C2)cc1 (stereo not given) | 4.3%
54 | c1ccc2c(c1)oc1c(NCc3ccc4c(c3)OCO4)ncnc12 | 57.7%
55 | Cc1nc(Nc2ccc3c(c2)OCO3)c2oc3ccccc3c2n1 | -15.2%
56 | CCc1nc(N2CCN(Cc3ccc4c(c3)OCO4)CC2)c2oc3ccccc3c2n1 | 5.87%
57 | CCc1nc(Nc2ccc3c(c2)OCCO3)c2oc3ccccc3c2n1 | 1.04%
58 | CC1Cc2ccccc2N1C(=O)c1cnc2ccccn2c1=O (stereo not given) | -5.12%
59 | COc1ccc2cc(C(=O)N3CCCCCC3)sc(=O)c2c1OC | -2.1%
60 | CCCCCC(=O)N1CC2(CC(c3cccc(NC(=O)CC(c4ccccc4)c4ccccc4)c3)=NO2)C[C@@H]1C(N)=O (stereo not given in full) | 11.1%
61 | Cc1nc(CNS(=O)(=O)c2cccs2)cs1 | 5.2%
62 | c1ccc2c(c1)ccc1ncccc12 | -7.23%
63 | Nc1ccc(/C=C/c2ccc3ncccc3c2)cc1 | 17.8%
64 | COc1cccc(-c2ccc(C#N)c(=O)[nH]2)c1 | -3.44%
65 | O=C(Nc1cccc(O)c1)c1cccc(S(=O)(=O)N2CCCC2)c1 | -5.4%
